Data as given in PubChem BioAssay.
Several values for one entry are separate records, joined by “and”; a condition that tells them apart may be missing. Identical values can stand only once. Activity calls are given as the source filed them. Unless noted, the rule behind the calls is not given here.

Legend:
[1] = HepG2 liver cancer cell viability effects, profiling panel, resazurin fluorescence, 24 h, PK04 Diversity Set (AID 1172); settings: higher = more signal; note: test concentration not given here
[2] = basal S. cerevisiae growth modulation, no modifier, primary screen, OD600, strain BY4716, 24 h, basal condition (AID 1173); settings: OD600, 24 h, higher = more signal, called active from +8 up or from −8 down
[3] = MM1S myeloma cell viability, profiling panel, resazurin fluorescence, basal, 24 h, PK04 Diversity Set (AID 1174); settings: higher = more signal, called active from +8 up or from −8 down;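 note: MM1S multiple myeloma cell line; test concentration not given here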
[4] = target: Dihydroorotate dehydrogenase (quinone), mitochondrial (Plasmodium falciparum (isolate 3D7)) (UniProt Q08210); experiment: PfDHODH enzyme inhibitors, primary screen, biochemical, C-terminal His tag, absorbance 600 nm (AID 1175); settings: DCIP absorbance 600 nm, higher = more signal, called active from +8 up or from −8 down;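 note: recombinant parasite enzyme with a five histidine tag at its C terminus; test concentration not given here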
Chain of Dihydroorotate dehydrogenase (quinone), mitochondrial (Plasmodium falciparum (isolate 3D7)) (Q08210 whole entry, looked up): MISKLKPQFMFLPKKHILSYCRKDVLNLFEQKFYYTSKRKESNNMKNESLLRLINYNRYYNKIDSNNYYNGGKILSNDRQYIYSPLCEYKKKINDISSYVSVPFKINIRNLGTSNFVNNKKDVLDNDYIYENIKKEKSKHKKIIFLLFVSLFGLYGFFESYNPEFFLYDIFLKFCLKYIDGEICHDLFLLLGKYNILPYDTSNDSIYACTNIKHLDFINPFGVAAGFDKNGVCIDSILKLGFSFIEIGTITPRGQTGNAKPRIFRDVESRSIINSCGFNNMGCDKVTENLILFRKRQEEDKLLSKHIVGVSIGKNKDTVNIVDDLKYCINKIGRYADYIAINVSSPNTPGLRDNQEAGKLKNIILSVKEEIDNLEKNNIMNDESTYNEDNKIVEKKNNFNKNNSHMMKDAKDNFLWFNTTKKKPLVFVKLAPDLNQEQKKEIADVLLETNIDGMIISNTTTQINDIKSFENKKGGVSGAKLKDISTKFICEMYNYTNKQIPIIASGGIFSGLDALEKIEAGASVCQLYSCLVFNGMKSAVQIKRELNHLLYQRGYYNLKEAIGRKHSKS

[5] = P. aeruginosa biofilm formation inhibitors, primary screen, strain PAO1, LB-PBS medium, absorbance 600 nm (AID 1176); note: test concentration not given here; settings: P. aeruginosa PAO1 growth/biofilm, A600, 12 h; higher = more signal
[6] = S. cerevisiae RM11-1a growth modifiers, primary screen, strain RM11-1a, OD600, basal, 24 h (AID 1177); settings: OD600, 24 h, higher = more signal, called active from +8 up or from −8 down;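 note: cultures grown under basal conditions with no added stressor; test concentration not given here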
[7] = E. coli acrAB mutant growth effects, primary screen, E. coli filamentation inducers, strain DRC39, OD650, 24 h (AID 1178); settings: higher = more signal, called active from +8 up or from −8 down;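 note: growth measured as culture turbidity by optical density at 650 nm; test concentration not given here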
[8] = E. coli acrAB mutant growth effects, primary screen, E. coli filamentation inducers, strain DRC39, OD650, 48 h (AID 1179);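 note: screen aims at cell division blockers that make cells filament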; settings: E. coli DRC39 delta-acrAB growth, higher = more signal, called active from +8 up or from −8 down
[9] = RPMI8226 myeloma cell viability, profiling panel, resazurin fluorescence, basal, 24 h, PK04 Diversity Set (AID 1180); settings: higher = more signal;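 note: RPMI8826 multiple myeloma cell line at 5000 cells per well; test concentration not given here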
[10] = target: E3 ubiquitin-protein ligase XIAP (Homo sapiens) (UniProt P98170); experiment: XIAP binders, primary screen, biophysical, small-molecule microarray, fluorescence 635 nm (AID 1181); settings: small-molecule microarray binding, higher = more signal;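 note: score merges 667 nm emission and signal to noise over triplicate slides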
Chain of E3 ubiquitin-protein ligase XIAP (Homo sapiens) (P98170 whole entry, looked up): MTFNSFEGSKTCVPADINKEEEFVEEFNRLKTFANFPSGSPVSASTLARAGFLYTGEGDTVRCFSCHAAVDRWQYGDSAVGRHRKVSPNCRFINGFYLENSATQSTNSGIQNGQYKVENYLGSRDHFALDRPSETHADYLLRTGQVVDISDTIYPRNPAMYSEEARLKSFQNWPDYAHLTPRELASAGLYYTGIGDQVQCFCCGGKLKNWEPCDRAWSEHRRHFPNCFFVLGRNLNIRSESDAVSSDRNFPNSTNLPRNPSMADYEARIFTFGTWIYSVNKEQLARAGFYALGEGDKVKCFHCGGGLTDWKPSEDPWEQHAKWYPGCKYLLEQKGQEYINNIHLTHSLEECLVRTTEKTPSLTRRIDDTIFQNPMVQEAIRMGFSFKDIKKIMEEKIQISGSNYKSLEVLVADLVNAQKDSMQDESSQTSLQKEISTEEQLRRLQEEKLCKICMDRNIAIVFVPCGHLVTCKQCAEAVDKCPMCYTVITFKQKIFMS

SMILES	z-score [1]	z-score [2]	z-score [3]	composite z-score [4]	z-score [5]	z-score [6]	z-score [7]	z-score [8]	z-score [9]	composite z-score [10]
C[N+](C)(C)CCCCCCNC(=O)[C@H]1C[C@H]2C(=O)N[C@@H](CCCC[N+](C)(C)C)C(=O)N2[C@H]1c1cccc(OCCO)c1	-0.402 and -0.0872	-0.255 (inactive) and 0.763 (inactive)	0.737 (inactive) and -0.541 (inactive)	-2.69 (inactive) and -1.29 (inactive)	-0.366 (inactive) and 0.146 (inactive)	0.297 (inactive) and 1.2 (inactive)	1.04 (inactive) and -0.0715 (inactive)	1.47 (inactive) and -0.451 (inactive)	0.455 and -1.29	-0.0553 and -0.0559
O=C1NC(=O)C2C1C=CC(C(O)c1ccc([N+](=O)[O-])cc1)N2Nc1ccc(Cl)cc1Cl (stereo not given)	-1.01 and 0.266	-8.52 (active) and -8.8 (active)	0.52 (inactive) and -0.103 (inactive)	-0.87 (inactive) and -1.11 (inactive)	2.4 (inactive) and 2.49 (inactive)	-0.728 (inactive) and -1.12 (inactive)	-0.0259 (inactive) and 0.6 (inactive)	-0.568 (inactive) and 0.615 (inactive)	0.425 and 0.122	-0.0102 and 0.0975
COC(=O)c1c2oc(c1C(=O)OC)C(=O)N[C@@H](Cc1ccccc1)Cn1cc(nn1)C1(CCCCC1)NC(=O)N[C@H](CO)CC2	1.61 and 1.46	-4.6 (inactive) and 0.628 (inactive)	0.74 (inactive) and 2.29 (inactive)	0.338 (inactive) and 0.282 (inactive)	1.33 (inactive) and 0.997 (inactive)	-0.0882 (inactive) and -0.376 (inactive)	1.89 (inactive) and 0.153 (inactive)	1.56 (inactive) and 0.279 (inactive)	0.688 and 2.64	0.065 and -0.0187
C[N+](C)(C)CCCCNC(=O)[C@@H]1C[C@@H]2C(=O)N[C@@H](CCCC[N+](C)(C)C)C(=O)N2[C@@H]1c1cccc(OCCO)c1	-0.249 and -0.0346	0.962 (inactive) and 0.187 (inactive)	0.405 (inactive) and 0.349 (inactive)	-30.9 (active) and -30.3 (active)	-0.239 (inactive) and 0.022 (inactive)	1.57 (inactive) and 0.24 (inactive)	0.113 (inactive) and -0.132 (inactive)	-0.0555 (inactive) and 0.517 (inactive)	0.399 and 0.607	1.01 and -0.22
C[N+](C)(C)CCCCNC(=O)[C@H]1C[C@H]2C(=O)N[C@@H](CCCC[N+](C)(C)C)C(=O)N2[C@H]1c1cccc(OCCO)c1	-0.114 and -3.58	0.315 (inactive) and -0.201 (inactive)	-1.18 (inactive) and -1.75 (inactive)	-27.2 (active) and -30.4 (active)	0.187 (inactive) and 0.23 (inactive)	0.152 (inactive) and -0.406 (inactive)	-0.93 (inactive) and -1 (inactive)	-1.32 (inactive) and -1.66 (inactive)	-1.16 and -0.819	0.0159 and 0.136
C[C@@H]1CC[C@H]2C(=O)NC[C@@H](O)CN2[C@H]1c1ccc(Br)cc1	-0.278 and -0.27	-0.228 (inactive) and -0.64 (inactive)	-0.503 (inactive) and 0.138 (inactive)	-0.679 (inactive) and 0.382 (inactive)	0.684 (inactive) and -0.27 (inactive)	-0.154 (inactive) and 0.502 (inactive)	0.514 (inactive) and 0.669 (inactive)	-0.882 (inactive) and 0.26 (inactive)	-0.149 and 0.435	-0.0238 and -0.102
C=CCN(C(=O)C1N(CCOCCO)C(=O)C2C(C(=O)O)C3C=CC21O3)c1ccc(OC)cc1 (stereo not given)	0.0057 and 0.18	-0.174 (inactive) and -0.731 (inactive)	0.267 (inactive) and -0.0413 (inactive)	-0.511 (inactive) and -4.53 (inactive)	-0.276 (inactive) and -0.0963 (inactive)	-0.478 (inactive) and -0.298 (inactive)	0.556 (inactive) and 1.24 (inactive)	0.2 (inactive) and 0.638 (inactive)	-0.0424 and 0.0858	0.0637 and 0.0264
CC(CO)N1C(=O)[C@@H]2C3C(=O)OCCC=C[C@H]3OC23C=CCN(CCN2CCOCC2)C(=O)[C@@H]13 (stereo not given in full)	-0.437 and 0.303	0.401 (inactive) and 0.191 (inactive)	-1.45 (inactive) and -0.517 (inactive)	-1.07 (inactive) and -2.08 (inactive)	0.0405 (inactive) and 0.0809 (inactive)	0.819 (inactive) and -0.631 (inactive)	-0.831 (inactive) and -0.259 (inactive)	-0.839 (inactive) and -0.358 (inactive)	-1.03 and -0.76	0.16 and 0.219
